For six compounds, outcome and AC50 results are on record in PubChem BioAssay (EPA / NIEHS).

By AC50 is commonly meant the concentration at which the activity in the assay is half-maximal.

The nature of assay [1]: ATG_GRE_CIS: Attagene CIS-FACTORIAL HepG2 Assay for human Glucocorticoid Response Elements (GRE) (AID 2282947). Conditions: HepG2 GRE cis-reporter, Attagene multiplex mRNA; actives raise or lower the signal. The procedure, abridged: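 HepG2, transient cis-reporter transfection, 24 h. Reporter mRNA: RT-PCR then CE, fluorescence. Fit both directions vs DMSO.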
Assay [2] can be described thus: ATG_ISRE_CIS: Attagene CIS-FACTORIAL HepG2 Assay for human Interferon Regulatory Factor 1 (IRF1) binding to an Interferon-Stimulated Response Element (ISRE) (AID 2282948). Conditions: HepG2 ISRE cis-reporter (Attagene), mRNA transcription readout; actives raise or lower the signal. The gist of the method:
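Signal reflects induction or loss of ISRE-linked reporter mRNA in transiently transfected HepG2 cells after a 24 h treatment, detected by fluorescent RT-PCR fragments on capillary electrophoresis and normalised to DMSO.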

The nature of assay [3]: ATG_M_32_CIS: Attagene CIS-FACTORIAL HepG2 Assay for M32 Transcription Factor (Internal Marker) (AID 2282949).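 Further: background control marker of the multiplexed CIS panel rather than a real target.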 To be noted: HepG2 Attagene cis-factorial M32 reporter, mRNA; actives raise or lower the signal. The procedure, abridged:
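Using DMSO as baseline, bidirectional curve fits were applied to reporter mRNA signals. These came from transiently transfected HepG2 cells exposed for 24 h, with RNA analysed by RT-PCR, FAM primer extension, HpaI digestion and CE.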

For assay [4], the target named is Hypoxia-inducible factor 1-alpha (Homo sapiens) (UniProt Q16665). Kind of assay: ATG_HIF1a_CIS: Attagene CIS-FACTORIAL HepG2 Assay for human Hypoxia Inducible Factor 1 (HIF1A) (AID 2282951). Conditions: HepG2 Attagene cis-factorial HIF1a reporter transcription; actives raise or lower the signal. The gist of the method:
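Activity is fitted in both directions relative to DMSO. Reporter transcripts are read by RT-PCR, fluorescent primer extension and capillary electrophoresis after 24 h chemical treatment. The cells are HepG2 carrying transiently transfected cis-element-driven reporter units responding to endogenous factors.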

Assay [5] addresses Hepatocyte nuclear factor 6 (Homo sapiens) (UniProt Q9UBC0). Kind of assay: ATG_HNF6_CIS: Attagene CIS-FACTORIAL HepG2 Assay for human Hepatocyte Nuclear Factor 6 (HNF6) (AID 2282952). Conditions: HepG2 Attagene cis-factorial HNF6 reporter transcription; actives raise or lower the signal. The procedure, abridged: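 Using cis-element reporters in HepG2 liver cells, the assay tracks endogenous factor-driven transcription 24 h post-dosing. Signal comes from 6-FAM-labelled, HpaI-digested RT-PCR fragments, with gain or loss scored against DMSO.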

In assay [6] the target is Heat shock factor protein 1 (Homo sapiens) (UniProt Q00613). Nature of the assay: ATG_HSE_CIS: Attagene CIS-FACTORIAL HepG2 Assay for human Heat Shock Transcription Factor 1 (HSE) (AID 2282953). Conditions: HepG2 HSE cis-reporter, Attagene RNA transcription; actives raise or lower the signal. The procedure, abridged:
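HepG2 cells transfected with cis-promoter reporter units sensing endogenous transcription factor activity; reporter mRNA quantified 24 h post-dose by RT-PCR and capillary electrophoresis of 6-FAM-labelled products. Bidirectional fitting against DMSO.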

Assay [7] in a line: ATG_MRE_CIS: Attagene CIS-FACTORIAL HepG2 Assay for human Metal Responsive Element (MRE) (AID 2282954). To be noted: HepG2 MRE cis-reporter transcription, Attagene multiplex; actives raise or lower the signal. The procedure, abridged:
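Readout: capillary electrophoresis of 6-FAM-labelled, HpaI-digested RT-PCR reporter products. System: HepG2 cells carrying transient multiplexed cis reporters, dosed 24 h. Analysis: bidirectional fit, DMSO baseline.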

Assay [8] can be described thus: ATG_PBREM_CIS: Attagene CIS-FACTORIAL HepG2 Assay for human Phenobarbital-responsive Enhancer Module (PBREM) (AID 2282955). Conditions: HepG2 PBREM cis-reporter, Attagene multiplexed transcription; actives raise or lower the signal. The gist of the method: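 Endogenous transcription factor activity was read from reporter transcripts in transiently transfected human HepG2 liver cells after 24 h dosing. RT-PCR products were fluorescently labelled, HpaI-cut and sized by capillary electrophoresis; activity fitted bidirectionally against DMSO baseline.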

The nature of assay [9]: ATG_PXRE_CIS: Attagene CIS-FACTORIAL HepG2 Assay for human Pregnane X Receptor Element (PXRE) (AID 2282957). To be noted: HepG2 Attagene CIS-FACTORIAL PXRE reporter, mRNA; actives raise or lower the signal. The procedure, abridged:
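Using HepG2 transfected with multiple reporter transcription units, endogenous factor-driven transcription was scored as reporter mRNA after 24 h exposure.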

Assay [10] can be described thus: ATG_RORE_CIS: Attagene CIS-FACTORIAL HepG2 Assay for human RAR-related Orphan Receptor Element (RORE) (AID 2282959). Conditions: HepG2 Attagene cis-factorial RORE reporter, mRNA; actives raise or lower the signal. The gist of the method:
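RORE reporter transcripts reflecting endogenous factor activity were read after 24 h compound exposure of transfected HepG2 cells, using reverse transcription, PCR, fluorescent labelling and capillary electrophoresis sizing. Gain or loss fitted against DMSO.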

The nature of assay [11]: ATG_Sox_CIS: Attagene CIS-FACTORIAL HepG2 Assay for human SRY-box transcription factor (SOX) (AID 2282960). To be noted: HepG2 Attagene cis-factorial SOX reporter, mRNA; actives raise or lower the signal. The procedure, abridged:
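Reporter transcripts, measured by RT-PCR and capillary electrophoresis of labelled fragments, report endogenous SOX transcription factor activity. Transiently transfected human HepG2 cells receive chemical for 24 h; changes in either direction are fitted relative to DMSO.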

Assay [12] has as its target Transcription factor Sp1 (Homo sapiens) (UniProt P08047). Kind of assay: ATG_Sp1_CIS: Attagene CIS-FACTORIAL HepG2 Assay for human Specificity Protein 1 (Sp1) (AID 2282961). To be noted: HepG2 Sp1 cis-reporter transcription, actives raise or lower the signal. The gist of the method:
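Read-out is reporter transcript level, measured by RT-PCR and fluorescent capillary electrophoresis after 24 h chemical treatment. System: transiently transfected HepG2 cells reporting endogenous transcription factor activity; gain or loss fitted against DMSO baseline.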

A short description of assay [13]: ATG_SREBP_CIS: Attagene CIS-FACTORIAL HepG2 Assay for human Sterol Regulatory Element Binding (SREBP) (AID 2282962). To be noted: HepG2 Attagene cis-factorial SREBP reporter, mRNA; actives raise or lower the signal. The gist of the method:
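Values derive from bidirectional curve fitting with DMSO as baseline. The underlying measurement is reporter mRNA from cis-element-regulated units in transiently transfected HepG2, quantified by RT-PCR and capillary electrophoresis after 24 h exposure.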

Assay [14] is described as follows: ATG_TA_CIS: Attagene CIS-FACTORIAL HepG2 Assay for human TA Basal Promoter (AID 2282964). Conditions: HepG2 Attagene CIS-factorial TA basal promoter reporter; actives raise or lower the signal. The procedure, abridged:
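HepG2 cells transiently transfected with multiple reporter units under cis promoter elements, reporting endogenous transcription factor activity; this endpoint tracks the TA basal promoter as background control. Reporter mRNA after 24 h dosing measured by RT-PCR/capillary electrophoresis; bidirectional fits versus DMSO.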

Assay [15] is described as follows: ATG_TCF_b_cat_CIS: Attagene CIS-FACTORIAL HepG2 Assay for human T-Cell-Factor with beta-catenin (TCF/b-cat) (AID 2282965). To be noted: HepG2 TCF/beta-catenin cis-reporter transcription, actives raise or lower the signal. The procedure, abridged:
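In this cis-format system, transfected HepG2 cells report endogenous transcription factor activity. Readout after 24 h exposure is reporter transcript abundance from RT-PCR and capillary electrophoresis, analysed for gain or loss of signal versus DMSO.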

The target of assay [16] is Paired box protein Pax-6 (Homo sapiens) (UniProt P26367). Kind of assay: ATG_Pax6_CIS: Attagene CIS-FACTORIAL HepG2 Assay for human Paired Box 6 (PAX6) (AID 2282956). Conditions: HepG2 CIS-FACTORIAL PAX6 reporter transcription, RNA readout; actives raise or lower the signal. The gist of the method: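 Values derive from bidirectional curve fitting of reporter mRNA signal relative to DMSO. HepG2 cells bearing transfected cis-regulated MRTUs were exposed for 24 h; transcripts were read by RT-PCR and capillary electrophoresis.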
Chain of Paired box protein Pax-6 (Homo sapiens) (P26367 whole entry, looked up): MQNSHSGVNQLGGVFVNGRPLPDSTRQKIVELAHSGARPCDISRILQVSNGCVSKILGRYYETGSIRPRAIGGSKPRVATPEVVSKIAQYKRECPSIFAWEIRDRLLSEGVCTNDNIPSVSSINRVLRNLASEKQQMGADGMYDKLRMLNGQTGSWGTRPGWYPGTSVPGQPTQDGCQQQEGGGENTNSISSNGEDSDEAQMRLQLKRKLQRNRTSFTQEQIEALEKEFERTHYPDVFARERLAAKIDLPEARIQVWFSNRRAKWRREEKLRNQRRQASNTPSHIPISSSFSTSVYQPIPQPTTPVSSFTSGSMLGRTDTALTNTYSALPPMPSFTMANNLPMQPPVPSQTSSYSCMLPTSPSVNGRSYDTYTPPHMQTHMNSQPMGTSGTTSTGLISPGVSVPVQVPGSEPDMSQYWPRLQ

Assay [17] deals with Signal transducer and activator of transcription 3 (Homo sapiens) (UniProt P40763). Nature of the assay: ATG_STAT3_CIS: Attagene CIS-FACTORIAL HepG2 Assay for human Signal Transducer and Activator of Transcription 3 (STAT3) (AID 2282963). To be noted: HepG2, Attagene cis-factorial STAT3 reporter transcription; actives raise or lower the signal. The gist of the method:
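Uses human liver HepG2 transiently carrying cis-regulated reporter transcription units. Following 24 h dosing, reporter mRNA induction was detected by RT-PCR and capillary electrophoresis, analysed bidirectionally versus DMSO.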

The nature of assay [18]: ATG_M_06_CIS: Attagene CIS-FACTORIAL HepG2 Assay for M06 Transcription Factor (Internal Marker) (AID 2282950). Conditions: HepG2 Attagene CIS-FACTORIAL M06 internal marker reporter; actives raise or lower the signal. The procedure, abridged:
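Internal background marker within multiplexed cis-reporter HepG2 system. Cells transiently transfected, dosed 24 h; reporter mRNA measured by RT-PCR, HpaI digestion and capillary electrophoresis. Bidirectional fit relative to DMSO.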

Assay [19] can be described thus: ATG_PPRE_CIS: Attagene CIS-FACTORIAL HepG2 Assay for human Peroxisome Proliferator-activated Response Element (PPRE) (AID 2282958). Conditions: HepG2 PPRE cis-element reporter, Attagene transcription factor profiling; actives raise or lower the signal. The gist of the method: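 Endogenous PPRE-driven transcription is measured in HepG2 cells carrying transfected multi-reporter constructs. Reporter transcripts are quantified by RT-PCR, HpaI digestion and capillary electrophoresis 24 h after dosing. DMSO baseline, bidirectional fit.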

SMILES strings stand for the structures. Calls of active or inactive are those of the source. How the source made its calls: active means hit-call score of the fitted dose curve at least 0.9, where 1 is the maximum; inactive means score below 0.9.

Chain of Transcription factor Sp1 (Homo sapiens) (P08047 whole entry, looked up): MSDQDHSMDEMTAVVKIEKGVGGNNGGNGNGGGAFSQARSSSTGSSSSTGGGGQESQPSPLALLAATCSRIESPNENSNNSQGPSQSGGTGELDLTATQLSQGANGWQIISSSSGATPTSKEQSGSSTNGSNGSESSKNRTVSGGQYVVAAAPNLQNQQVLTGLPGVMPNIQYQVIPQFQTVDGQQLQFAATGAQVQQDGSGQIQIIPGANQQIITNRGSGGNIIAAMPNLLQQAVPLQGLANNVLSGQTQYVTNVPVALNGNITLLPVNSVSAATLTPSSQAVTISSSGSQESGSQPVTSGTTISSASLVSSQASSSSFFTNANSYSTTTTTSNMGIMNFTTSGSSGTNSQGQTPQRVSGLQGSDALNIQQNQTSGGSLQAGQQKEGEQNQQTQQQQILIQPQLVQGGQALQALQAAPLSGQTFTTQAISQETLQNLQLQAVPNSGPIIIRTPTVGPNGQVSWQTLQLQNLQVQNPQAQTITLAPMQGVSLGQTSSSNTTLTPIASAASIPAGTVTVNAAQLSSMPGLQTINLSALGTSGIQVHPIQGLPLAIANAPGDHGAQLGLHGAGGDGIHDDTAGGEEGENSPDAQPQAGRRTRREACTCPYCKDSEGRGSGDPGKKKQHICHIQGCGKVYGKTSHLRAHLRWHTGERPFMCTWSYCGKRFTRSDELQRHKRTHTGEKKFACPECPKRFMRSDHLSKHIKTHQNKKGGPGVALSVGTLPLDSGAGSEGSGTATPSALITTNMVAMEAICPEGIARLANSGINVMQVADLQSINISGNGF
Chain of Signal transducer and activator of transcription 3 (Homo sapiens) (P40763 whole entry, looked up): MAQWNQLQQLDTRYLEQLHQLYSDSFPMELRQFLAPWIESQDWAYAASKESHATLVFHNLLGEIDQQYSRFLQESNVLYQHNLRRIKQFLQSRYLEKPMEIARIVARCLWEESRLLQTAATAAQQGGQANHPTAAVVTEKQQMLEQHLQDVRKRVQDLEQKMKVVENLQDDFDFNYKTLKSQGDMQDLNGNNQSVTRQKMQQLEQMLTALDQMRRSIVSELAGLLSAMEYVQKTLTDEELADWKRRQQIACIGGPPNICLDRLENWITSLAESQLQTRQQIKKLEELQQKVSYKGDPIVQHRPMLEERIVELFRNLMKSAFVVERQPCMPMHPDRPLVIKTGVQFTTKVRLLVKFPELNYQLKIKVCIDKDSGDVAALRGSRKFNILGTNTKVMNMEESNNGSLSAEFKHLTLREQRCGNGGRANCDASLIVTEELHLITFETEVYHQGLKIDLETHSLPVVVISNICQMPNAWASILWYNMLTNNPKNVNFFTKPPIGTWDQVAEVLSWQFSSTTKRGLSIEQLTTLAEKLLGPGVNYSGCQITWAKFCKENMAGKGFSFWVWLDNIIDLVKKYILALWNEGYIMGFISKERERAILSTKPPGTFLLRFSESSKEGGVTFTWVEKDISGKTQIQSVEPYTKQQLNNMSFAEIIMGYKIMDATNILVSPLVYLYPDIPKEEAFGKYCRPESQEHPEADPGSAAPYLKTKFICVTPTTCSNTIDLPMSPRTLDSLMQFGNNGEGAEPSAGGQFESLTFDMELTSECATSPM
Chain of Hypoxia-inducible factor 1-alpha (Homo sapiens) (Q16665 whole entry, looked up): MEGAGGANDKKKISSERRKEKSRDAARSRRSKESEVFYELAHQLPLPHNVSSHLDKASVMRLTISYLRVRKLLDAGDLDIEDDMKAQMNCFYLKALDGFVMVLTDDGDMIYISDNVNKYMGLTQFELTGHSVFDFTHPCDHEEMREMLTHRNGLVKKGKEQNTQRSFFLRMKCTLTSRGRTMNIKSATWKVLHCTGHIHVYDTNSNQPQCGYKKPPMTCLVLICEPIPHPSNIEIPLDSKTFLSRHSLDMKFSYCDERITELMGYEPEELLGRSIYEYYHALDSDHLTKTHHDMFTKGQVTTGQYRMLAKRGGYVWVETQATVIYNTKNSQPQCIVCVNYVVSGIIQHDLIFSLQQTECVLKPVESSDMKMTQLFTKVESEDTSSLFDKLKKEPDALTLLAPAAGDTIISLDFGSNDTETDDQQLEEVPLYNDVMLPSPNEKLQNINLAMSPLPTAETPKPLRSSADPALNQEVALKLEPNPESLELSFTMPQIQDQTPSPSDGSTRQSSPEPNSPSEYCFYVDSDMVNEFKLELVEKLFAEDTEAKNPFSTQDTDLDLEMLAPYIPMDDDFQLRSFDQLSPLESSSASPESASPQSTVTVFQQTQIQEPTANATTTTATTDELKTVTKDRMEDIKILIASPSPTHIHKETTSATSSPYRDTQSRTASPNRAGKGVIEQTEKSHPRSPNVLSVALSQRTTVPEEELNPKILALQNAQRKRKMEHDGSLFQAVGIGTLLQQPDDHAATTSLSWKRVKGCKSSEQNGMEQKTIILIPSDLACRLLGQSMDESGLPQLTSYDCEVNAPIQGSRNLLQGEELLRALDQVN
Chain of Hepatocyte nuclear factor 6 (Homo sapiens) (Q9UBC0 whole entry, looked up, the tested form may be a part): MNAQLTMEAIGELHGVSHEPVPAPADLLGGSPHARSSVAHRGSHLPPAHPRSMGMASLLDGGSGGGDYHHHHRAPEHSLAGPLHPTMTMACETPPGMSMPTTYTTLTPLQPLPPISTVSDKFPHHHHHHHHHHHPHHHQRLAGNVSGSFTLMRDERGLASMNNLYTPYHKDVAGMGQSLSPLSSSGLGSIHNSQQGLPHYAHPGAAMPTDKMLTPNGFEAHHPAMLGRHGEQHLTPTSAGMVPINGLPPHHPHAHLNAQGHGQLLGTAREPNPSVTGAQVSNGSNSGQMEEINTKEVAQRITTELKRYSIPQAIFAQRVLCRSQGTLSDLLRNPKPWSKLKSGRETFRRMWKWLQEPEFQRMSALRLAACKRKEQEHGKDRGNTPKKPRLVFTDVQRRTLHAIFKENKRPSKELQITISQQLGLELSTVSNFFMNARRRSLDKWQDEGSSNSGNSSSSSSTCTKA
Chain of Heat shock factor protein 1 (Homo sapiens) (Q00613 whole entry, looked up): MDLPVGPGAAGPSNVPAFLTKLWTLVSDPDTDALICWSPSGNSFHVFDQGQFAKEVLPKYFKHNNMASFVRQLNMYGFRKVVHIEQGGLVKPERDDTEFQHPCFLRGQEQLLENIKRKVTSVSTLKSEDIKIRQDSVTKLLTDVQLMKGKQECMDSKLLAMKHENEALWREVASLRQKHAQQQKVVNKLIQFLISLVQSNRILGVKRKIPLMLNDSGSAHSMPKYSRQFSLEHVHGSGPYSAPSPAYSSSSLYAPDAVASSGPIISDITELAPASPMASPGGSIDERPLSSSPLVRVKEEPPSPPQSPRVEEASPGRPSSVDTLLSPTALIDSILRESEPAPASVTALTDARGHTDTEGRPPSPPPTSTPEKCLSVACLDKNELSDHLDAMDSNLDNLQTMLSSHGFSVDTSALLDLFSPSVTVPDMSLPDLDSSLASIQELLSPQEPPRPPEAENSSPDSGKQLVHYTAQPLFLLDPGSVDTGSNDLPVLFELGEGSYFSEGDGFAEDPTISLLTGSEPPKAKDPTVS

`CC(C)(C)OOC(C)(C)CCC(C)(C)OOC(C)(C)C`: the result in assay [1], in assay [2], in assay [3], in assay [4], in [5] and in assay [6] was inactive. In addition, the compound was called inactive in [7], in assay [8], in assay [10], in [11], in assay [14] and in [15]. The figures for the half-maximal activity concentration (AC50) in [9], in assay [12] and in [13] were 8.34 µM (active), 177 µM (active) and 38 µM (active), respectively.

On to `CCCCCOC(=O)c1ccccc1C(=O)OCCCCC`, for which the compound was called inactive in assay [1], in assay [2], in [3], in assay [4], in [5] and in assay [6]. Besides, the result in assay [8], in assay [16], in assay [10], in [11], in assay [12] and in assay [13] was inactive. The outcome in assay [17], in [14] and in assay [15] was inactive. Also, the AC50 is 151 µM (active) in assay [7] and 27.3 µM (active) in assay [9].

For `Cc1ccc(N)cc1`, the call in [2], in [3], in assay [18], in assay [4], in assay [5] and in assay [6] was inactive. In addition, the call in assay [7], in assay [8], in assay [16], in assay [9], in assay [10] and in [11] was inactive. Further, the outcome in assay [12], in assay [13], in [17], in assay [14] and in [15] was inactive.

Regarding `C=CCc1ccc2c(c1)OCO2`, the compound was called inactive in assay [2], in assay [3], in assay [4], in assay [5], in [6] and in assay [7]. Also, the result in [8], in assay [9], in [10], in assay [11], in [12] and in assay [13] was inactive. The result in assay [14] and in assay [15] was inactive.

For `c1ccc2c(c1)-c1cccc3cccc-2c13`, the compound was classed as inactive in [2], in assay [4], in assay [5], in assay [6], in assay [7] and in assay [8]. The result in [19], in [10], in [11], in assay [12], in assay [13] and in assay [17] was inactive. For the same compound, the result in [14] and in assay [15] was inactive. Also, the AC50 in [3] is 0.00928 µM (active); in assay [9], 26 µM (active).

With `Cc1ccc(N)c(N)c1`, the outcome in assay [1], in assay [2], in assay [3], in assay [4], in [5] and in assay [6] was inactive. Further, the outcome in [8], in assay [16], in assay [9], in assay [11], in [12] and in assay [13] was inactive. Besides, the compound was called inactive in [17], in assay [14] and in assay [15]. Also, the AC50 in assay [7] is 29.1 µM (active); in assay [10], 31.2 µM (active).
